# Source: ChEMBL document CHEMBL1157539, “Thousands of chemical starting points for antimalarial lead identification” (Nature, 2010)
# Values joined by “and” are separate entries in the source; they are usually repeats but may differ in a detail not shown here. Identical values can stand only once.
# Tests used:
# Assay type in all cases: functional
# Plasmodium falciparum [1] = experiment: GSK_TCMDC: Inhibition of Plasmodium falciparum 3D7 in whole red blood cells, using parasite LDH activity as an index of growth. Test compounds present at 2uM
# Plasmodium falciparum [2] = experiment: GSK_TCMDC: Inhibition of Plasmodium falciparum Dd2 in whole red blood cells, using parasite LDH activity as an index of growth. Test compounds present at 2uM
# HepG2 = experiment: GSK_TCMDC: Percent inhibition of human HepG2 cell line. Test compounds present at 10uM.
Compound,Inhibition (Plasmodium falciparum [1]),Inhibition (Plasmodium falciparum [2]),Inhibition (HepG2)
O=S(=O)(Nc1ccc(CCN2CCCCC2CCN2CCCC2)cc1)c1cccc2cccnc12 (stereo unspecified),100%,0%,20%
CN(C)CC(O)C(c1ccccc1)c1ccc(Cl)cc1.O=C(O)CCC(=O)O (stereo unspecified),99%,4%,4%
O=C(Nc1ccccc1)c1ccc(N2CCC(COc3cccc(C(F)(F)F)c3)CC2)nc1,96%,83%,11%
Cl.O=C(c1ccc(-c2ccc(Cl)cc2)o1)N1CCc2cc3nccc(N4CCN5CCC[C@H]5C4)c3cc21,100%,86%,1%
N#Cc1ccc(N(CCNS(=O)(=O)c2cc(Br)c(Cl)s2)Cc2ccccc2C(F)(F)F)cc1C(F)(F)F,92%,57%,3%
Cl.O=c1nc(NCCCNCc2cc3c(Cl)cc(Cl)cc3[nH]2)[nH]c2ccsc12,96%,11%,62%
CN1CCCN(Cc2ccc(-c3cccc(NC(=O)c4cccc(C#N)c4)c3)cc2)CC1.O=C(O)C(F)(F)F,100%,64%,17%
Cn1cc(C(=O)Nc2cccc(-c3cccc(-c4nc5ccccc5[nH]4)c3)c2)n(C)c1=O,99%,60%,0%
Cc1ccc(-c2cncc(-c3cc(NC4CCN(Cc5ccccc5)CC4)nc(-c4ccccc4)n3)c2)cc1,100%,66%,0%
COc1cc2nc(N3CCC(CNC(=O)c4cc(Br)c(Br)s4)CC3)nc(N)c2cc1OC.O=C(O)C(F)(F)F,100%,97%,22%
c1ccc(C2CCC(N3CCC(N4CCN(c5ccccc5)CC4)CC3)CC2)cc1 (stereo unspecified),97%,34%,6%
Fc1ccc2[nH]c(-c3cccc(-c4cccc(CN5CCN(c6cnccn6)CC5)c4)c3)nc2c1.O=C(O)C(F)(F)F,93%,35%,17%
O=C(O)C(F)(F)F.c1cc(-c2ccc(CNCCCn3ccnc3)cc2)cc(-c2nc3ccccc3[nH]2)c1,100%,100%,17%
CC(C)(C)C1CCc2onc(C(=O)Nc3cc(Cl)ccc3O)c2C1 (stereo unspecified),98%,82%,5%
COc1ccc(CCN(C)CCOc2ccc(NC(=O)c3cc(SC)cc4c(=O)c5ccccc5[nH]c34)cc2)cc1OC,87%,44%,7%
CCn1ccc2c(N3CCCC3=O)cc(C(=O)N[C@@H](Cc3ccccc3)[C@H](O)CNCc3cccc(OC)c3)cc21,94%,92%,4%
Cc1ccc(Nc2nc(N/N=C/c3cccc(O)c3)nc(Nc3ccc([N+](=O)[O-])cc3)n2)cc1C,100%,69%,0%
Cc1cc2nc(N/C(N)=N/C(=O)NC3CCCCC3)nc(C)c2cc1C,94%,98%,20%
O=C(Nc1ccc(N2CCN(Cc3ccccc3)CC2)cc1)c1cccs1.O=C(O)C(F)(F)F,87%,86%,0%
CCOc1c(Cl)cc(Cl)cc1CNCCCNc1nc2ccccc2[nH]1.Cl,94%,1%,18%
CCCCCN1CCC(NS(=O)(=O)c2cccc(C(=O)Nc3ccc(Cl)cc3)c2)CC1.O=C(O)C(F)(F)F,88%,29%,24%

Compound,Inhibition (Plasmodium falciparum [1]),Inhibition (Plasmodium falciparum [2]),Inhibition (HepG2)
CCN(CC)CCN(Cc1ccc(-c2ccc(Br)cc2)cc1)C(=O)Cn1c(CCc2cccc(F)c2F)nc(=O)c2ccccc21.O=C(O)C(O)C(O)C(=O)O,98%,74%,37%
O=C(Nc1ccccc1O)c1ccc(Oc2cccc(C(=O)Nc3ccccc3O)c2)cc1,97%,70%,33%
CC1(C)C(=O)Nc2ccc3c(c21)CC1SC(=O)NN=C31 (stereo unspecified),96%,92%,6%
CC(C)CNCc1cccc(-c2ccc(CN(CCCN3CCN(C)CC3)C(=O)CCC3CCCC3)cc2)c1.O=C(O)C(F)(F)F,98%,89%,82%
Cl.NC(=O)Nc1ccc2cn[nH]c2c1,97%,0%,4%
Cl.O=S(=O)(Nc1ccc2nccc(N3CCNCC3)c2c1)c1ccc2oc3ccccc3c2c1,100%,2%,16%
CCOc1ccc(-c2nonc2NC(=O)c2ccccc2)cc1OCC,99%,100%,6%
Cc1cc(N(C)C)nc(Nc2ccc(NC(=O)C3CCCCC3)cc2)n1,100%,68%,3%
O=C(CC1CCCC1)Nc1ccc2c(c1)CCC2,93%,0%,0%
CN(C)Cc1ccc(-c2ccc3c(Nc4ccc(Oc5ccccc5)cc4)ccnc3c2)o1,100%,100%,10%
O=C(CN1CCN(S(=O)(=O)C=Cc2ccccc2)CC1)Nc1cc(C(F)(F)F)ccc1Cl,96%,63%,23%
O=C(Nc1ccc(Cl)c(C(F)(F)F)c1)c1ccc(Cl)c([N+](=O)[O-])c1,87%,18%,20%
CC(=Nc1ccc(Cl)c(Cl)c1)N(C)C.Cl,98%,0%,0%
Cc1cccc(-c2ccc(NC(=O)C3CCN(Cc4cccc(O)c4)CC3)cc2)c1,92%,64%,21%
O=C(Nc1cccc(CN2CCCN(Cc3cccc(O)c3)CC2)c1)c1cc2ccccc2s1.O=C(O)C(F)(F)F,100%,75%,15%
Nc1ncc(-c2ccc3[nH]ccc3c2)c2ccc(-c3ccncc3)cc12,100%,100%,42%
Cc1cccc(NC(=O)Nc2cccc(-c3ccc(-c4nc5cc(C(F)(F)F)ccc5[nH]4)cc3)c2)c1,100%,94%,44%
COCCn1c(Sc2ncnc3sccc23)nc2ccccc21,95%,72%,0%
CCCCN1CCN(c2cc(NS(=O)(=O)c3cccc(C(=O)Nc4ccc(C(F)(F)F)cc4)c3)ccc2OC)CC1.O=C(O)C(F)(F)F,99%,7%,6%
c1ccc(OCCOc2ccc(Nc3ccnc4cc5ccccc5cc34)cc2)cc1,100%,96%,44%
COc1cc(-c2nc(-c3ccncc3)c(-c3ccc4c(c3)CCC4=NO)[nH]2)ccc1OCCN1CCN(C)CC1.Cl,99%,77%,53%

Compound,Inhibition (Plasmodium falciparum [1]),Inhibition (Plasmodium falciparum [2]),Inhibition (HepG2)
N=C(Nc1ccccc1)Nc1cccc(Cc2ccc([N+](=O)[O-])cc2)n1,96%,19%,28%
Cc1cc(N2CCN(C3CCCCC3)CC2)nc2cccc(O)c12,100%,37%,12%
Cl.O=C(Nc1ccc(SC(F)(F)F)cc1)Nc1ccnc2ccccc12,95%,42%,26%
Cc1c(CC(=O)NCCC2CCN(CCCCCNC(=O)/C=C/c3ccc(Cl)c(Cl)c3)CC2)sc2ccc(Cl)cc12,92%,8%,59%
COCCNCc1nc(-c2ccc3c(Nc4ccc(Cl)cc4F)ccnc3c2)cs1,100%,100%,0%
O=C(CN1CCC(NCc2cnc(-c3ccc(Cl)cc3)[nH]2)CC1)N1CCc2ccccc21,100%,5%,11%
O=C(Nc1ccc(Cl)cc1)c1ccc(CN2CCCN(CC3CCCCC3)CC2)cc1.O=C(O)C(F)(F)F,92%,42%,48%
CN(CC(=O)Nc1ccc(F)c(F)c1F)c1ncnc2sc(-c3ccccc3)cc12,95%,34%,0%
COc1cc(-c2cc3cc(Cl)c(Cl)cc3[nH]2)ccc1C(=O)NCCC1CCCN1C.O=C(O)C(F)(F)F (stereo unspecified),91%,41%,20%
C#Cc1cccc(NC(=O)[C@H](CC2CCCCC2)Nc2ccc(C#N)c3ccccc23)c1.O=C(O)C(F)(F)F,100%,99%,48%
CC(C)c1ccc(CN(C)CCCCNC(=O)c2ccc(NC(=O)c3ccc(Cl)cc3)cc2)cc1,92%,0%,17%
CN(Cc1cccc(O)c1)C1CCCN(c2cc(NC(=O)c3ccc(F)cc3)ccn2)C1.O=C(O)C(F)(F)F (stereo unspecified),91%,12%,8%
Cc1[nH]c2cc(F)ccc2c(=O)c1Cc1ccc(Cl)cc1.Cc1[nH]c2cccc(F)c2c(=O)c1Cc1ccc(Cl)cc1,94% and 93%,92% and 94%,7% and 6%
N=C(N)NCCCN(Cc1ccccc1)c1ccc(Cl)cc1.O=S(=O)(O)O,100%,98%,0%
CCN(CC(C)O)C(=O)c1ccc(-c2ccc(-c3nc4cccc(C)c4[nH]3)cc2)cc1 (stereo unspecified),94%,13%,18%
Cl.O=C(Nc1cccc(C2=NCCCN2)c1)Nc1cccc(C2=NCCCN2)c1,81%,70%,5%
Cl.Ic1cc(Nc2ncnc3ccsc23)ccc1OCc1ccccc1,100%,81%,22%
NC(=O)c1cccc(C(=O)Nc2ccc(-c3cccc(-c4nc5cc(C(F)(F)F)ccc5[nH]4)c3)cc2)c1,100%,86%,74%
CNC(=O)c1cnc(Nc2ccc(N3CCOCC3)cc2)nc1Nc1cccc(O)c1.O=C(O)C(F)(F)F,90%,78%,23%
CNCc1ccc2nc(-c3coc(Cc4cc(Cl)ccc4OCC(C)C)n3)[nH]c2c1.Cl,100%,95%,34%
